Several values for one entry are separate records, joined by “and”; a condition that tells them apart may be missing. Identical values can stand only once. In all, about 330,000 compounds went through this assay and about 1,800 (0.55%) were called active. The sample holds actives, similar compounds and a random draw of the others, so the mix is not that of the screen. A number with no mark means an inactive call. Rule as the data show it: active = growth inhibition above about 68%; inactive = the rest.
assay: growth inhibition of ugtP-null S. aureus, primary screen, RN4220 ugtP deletion, OD600 (AID 1259309); details: 16 h, hits give high values;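 also: plate controls were untreated wells for no effect and antibiotic for full effect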

| SMILES | growth inhibition |
| --- | --- |
| N#CC(=NNc1cc(Cl)cc(Cl)c1)c1nnc2n1CCCCC2 | -12% |
| ON=C1CC2(CC(=NO)C1=NO)OCCO2 | -5.45% |
| Cn1cncc1C#Cc1c(-c2ccsc2)sc2ccccc12 | 89% (active) |
| CC(CC(=O)N1CCN(C=O)CC1)=NNC(=O)c1ccc(Cl)cc1 | 3.18% |
| Cc1nonc1NC(=O)CSc1nc2ccccc2cc1C#N | -7.53% |
| CC(C)(C)OC(=O)NC(Cc1ccccc1)C(=O)NC(CO)C(O)C1CC1C(=O)NC1CC1 (stereo unspecified) | -0.531% |
| COc1cccc(C=NNc2cc(-n3nc(C)cc3-c3ccccc3)ncn2)c1O | 101% (active) |
| COc1ccccc1NC(=O)c1ccc2nc(N3C(=O)CCC3=O)sc2c1 | -9.64% |
| COC(=O)c1cc(OC)ccc1-c1ccc(OC)cc1 | 24.4% |
| O=C(COC(=O)c1cc[n+]([O-])cc1)Nc1ccc(Cl)c(C(F)(F)F)c1 | -2.28% |
| CC(C)=CCc1c(O)c(CC=C(C)C)c2occ(-c3ccc(O)cc3)c(=O)c2c1O | 98.5% (active) |
| Cc1ccc(CON=CCc2snc(Sc3ncc(C(F)(F)F)cc3Cl)c2C#N)cc1 | 28% |
| COc1ccccc1NC(=O)CC(C)=NNC(=O)c1ccccn1 | 3.4% |
| O=C(CCC(=O)Nc1ccc(F)cc1)NN=Cc1ccccc1 | -1.26% |
| COc1cc(C(=O)NCC(=O)NN=C(C)Cc2ccccc2)cc(OC)c1OC | 1.68% |
| O=c1ccnc(Nc2ccc(Cl)cc2)[nH]1 | -0.107% |
| COc1ccc(NS(=O)(=O)c2ccc(NC(=S)NC(=O)CC(C)C)cc2)cc1 | 88% (active) |
| Cc1ccc(C=NNC(=O)CSc2nc3ccccc3c(=O)n2-c2ccccc2)s1 | -33.9% |
| O=C(CC1CC=CCC(Cc2ccc(F)cc2)C(=O)OCC(Cc2ccccc2)NC1=O)NC(CO)Cc1ccccc1 (stereo unspecified) | 5.86% |
| COc1cc(CCCN2C(=O)C(=O)NCC2CC2CCCCC2)cc(OC)c1OC (stereo unspecified) | 2.58% |
| N#CC(=C(O)CCl)c1nnc2n1CCCCC2 | 4.05% |
| COc1ccc(Cl)cc1NC(=O)CN(C)C(=O)CCCc1c[nH]c2ccccc12 | 98.4% (active) |
| Cc1ccc(SC(=NS(=O)(=O)c2ccc(Cl)cc2)c2ccccc2)cc1 | 60.7% |
| COc1ccc(CC2CN3C(=NCC3C)N2CCNC(=O)CCC2CCCCC2)cc1 (stereo unspecified) | -6.07% and 2.3% |
| CCCCCn1c(=O)c(C(=O)NCc2ccccc2)c(O)c2ccccc21 | 44.1% |
| O=C1C(=O)N(CC2COc3ccccc3O2)c2ccccc21 (stereo unspecified) | -2.06% |

— PubChem BioAssay AID1259309 (ICCB-Longwood Screening Facility, Harvard Medical School, 2017)
